The values that follow come from PubChem BioAssay (EPA / NIEHS).

Active and inactive are the calls of the source. The calls were made as follows: active = hit-call score of the fitted dose curve at least 0.9, where 1 is the maximum; inactive = score below 0.9.

Read-out in the assay: Cytochrome P450 4A22 (Homo sapiens) (UniProt Q5TCH4)
Description: LTEA_HepaRG_CYP4A22: Life Technologies and Expression Analysis (LTEA) Assay for Cytochrome P450 4A22 (CYP4A22) using HepaRG (AID 2283495). Particulars: mRNA level, 48 h; actives raise or lower the signal. On the procedure: LTEA_HepaRG is a cell based, multiplexed-readout assay that uses HepaRG, a human liver cell line, with measurements taken at 48 hours after chemical dosing on a 96-well plate.LTEA_HepaRG_CYP4A22 is one of 102 assay component(s) measured in the LTEA HepaRG cell culture assay. It is a marker of NR mediated metabolism.Data from the assay component LTEA_HepaRG_CYP4A22 was analyzed into 1 endpoint. This assay endpoint, LTEA_HepaRG_CYP4A22, was analyzed with bidirectional fitting relative to DMSO as the negative control and baseline of activity. Using a type of inducible reporter, measures of mRNA induction for gain or loss-of-signal activity can be used to understand regulation of transcription factor activity. To generalize the intended target to other relatable targets, this assay endpoint is annotated to the cyp intended target family, where the subfamily is xenobiotic metabolism.
A total of 1060 chemcials from the ToxCast library were tested in eight-point concentration-response experiments. Cell culture and cytotoxicity assays were conducted at Thermo Fisher Scientific's Custom Services facility (Madison, WI). A single lot of human HepaRG cells (Thermo Fisher Scientific, Frederick, MD) was used for the cell culture experiments. 96-well format collagen type I coated plates of human HepaRG cells were prepared using established methods. Briefly, cryopreserved HepaRG cells were thawed, plated at a density of approximately 100,000 cells/well in HepaRG Thaw, Plate, and General Purpose media (HPRG770, Thermo Fisher Scientific), and incubated for 48 hours. 0.5% DMSO was selected as vehicle control to balance the requisite need of DMSO in HepaRG cultures to maintain differentiation (for example, baseline metabolism, proportions of hepatocytes vs. cholangiocytes), while enabling further hepatic receptor pathway activation (for example, PXR and CAR) in response to chemical exposure. 48 hours after plating, the culture medium was replaced with HepaRG Serum-Free Incudtion Media. Cells were exposed to each test chemical in duplicate and maintained in CO2 incubators for another 48 hours. Chemical plates were thawed to room temperature and 200x concentrations of treatment groups were prepared. 8-point conentration-reponse curves were made with the highest exposure at 100 uM, followed by half-log dilutions, all in 0.5% DMSO. Each test plate contained variouse controls, induction positive controls (1mM phenobarbital), cytotoxicity positive controls ([…] aflatoxin B1), vehicle controls (0.5% DMSO), and total lysis controls (0.5% DMSO). Cell morphology images were taken using an Essen IncuCyte FLR automated microscope, with six 96-well plates imaged in about 24 minutes. Images were captured and exported and JPEG files. Spent culture media was transfered to black-well plates for the LDH assay, and remaining media was sorted at -80 C for later use. Cells were treated with RLT buffer and frozen until shipped for gene expression analysis. Total RNA was isolated from the cell suspension in 75 uL of Buffer RLT (Qiagen, Germantown, MD 20874) by Quintiles/Expression Analysis (Durham, NC) using a custom isolation procedure. Total RNA from each plate well was transferred to a preamplification plate. Fluidigm's 96.96 Dynamic ArrayTM (Fluidigm, Amsterdam, the Netherlands) technology was used for gene expression analyses by quantitative reverse transcription polymerase chain reaction (qRT-PCR, performed by Quintiles/Expression Analysis, Durham, NC)89. Standard TaqManTM Assays (Applied Biosystems/ThermoFisher Scientific, Foster City, CA) were used to assess the expression of 93 genes selected based on their selectivity and sensitivity to important hepatic receptors known to be modulated by environmental chemicals; importance in human hepatocyte functionality; and hepatotoxicity. […]
Consider `COc1ccccc1N`, for which the call was inactive.

As for `O=C(N[C@H]1CN2CCC1CC2)c1ccc2c(c1)OCCO2`, the compound was classed as inactive. On the same count and under the same terms, to `Cc1cc(C)cc(C)c1` belongs “inactive”. With `Oc1cc(Cl)c(Cl)cc1Cl`, the compound was classed as inactive. `Clc1cccc(Cl)c1`: the call was inactive. For `Clc1cccc(Cl)c1Cl`, the compound was classed as inactive. With `CC(C)(C)c1ccccc1O`, the compound was classed as inactive. As to `OCCN(CCO)CCO`, the compound was classed as inactive.

Turning to `CC(C)O.CC(C)O.OCCN(CCO)CCO.OCCN(CCO)CCO.[Ti]`, the result was inactive. In the case of `CCCCCCCCCCCCc1cccc(S(=O)(=O)O)c1`, the AC50 was 25.6 µM (active). For `O=C(O)C1(c2ccc3c(c2)OC[C@H](Cc2ccc(-c4ccccc4)cc2)[C@H]3O)CCCC1`, the call was inactive. As for `N#Cc1cccnc1`, the call was inactive.
